Entries with a potency or affinity are not part of this list. Records with an inconclusive call do not appear. Calls of active or inactive are those of the source. The rule behind the calls is not given here.
assay: growth inhibition of intracellular Trypanosoma cruzi, dose response, cell-based, plate reader, dry powder, set 3 (AID 493197); settings: intracellular Trypanosoma cruzi in host cells; series mostly up to 19.5 µM; activity change, negative = inhibition: at the top concentration

SMILES	activity change, negative = inhibition
CCNC(=O)C1(C)CCCN(C(=O)Cc2ccc(OC)c(OC)c2)C1 (configuration not stated)	19.3% (inactive)
COCCNC(=O)C1(C)CCCN(C(=O)c2cc(OC)c(OC)c(OC)c2)C1 (configuration not stated)	14.9% (inactive)
COc1ccc(CN2CCC(C(=O)NC3CCCC3)CC2)cc1OC	-40.9% (inactive)
COc1ccc(CCN2CC(C(=O)NCc3ccc(F)cc3)CC2=O)cc1OC (configuration not stated)	-13.9% (inactive)
CCCNC(=O)C1(C)CCCN(C(=O)c2ccc(OC(F)F)cc2)C1 (configuration not stated)	1.44% (inactive)
CCNC(=O)C1CCCN(C(=O)c2cc(OC)c(OC)c(OC)c2)CC1 (configuration not stated)	-5.26% (inactive)
CCNC(=O)C1(C)CCN(C(=O)c2ccc(OC)c(OC)c2)C1 (configuration not stated)	-4.33% (inactive)
COc1ccc(CCNC(=O)C2CCCCC2)cc1OC	-18% (inactive)
COc1cc2c(cc1OC)C(C)N(CCC(N)=O)CC2 (configuration not stated)	-16.1% (inactive)
CCCNC(=O)C1(C)CCN(C(=O)Cc2ccc(OC)c(OC)c2)C1 (configuration not stated)	-38.6% (inactive)
CCCNC(=O)C1(C)CCCN(C(=O)Cc2ccc(OC)c(OC)c2)C1 (configuration not stated)	24.1% (inactive)
COCCNC(=O)C1(C)CCCN(C(=O)c2ccc(OC)c(OC)c2)C1 (configuration not stated)	-1.31% (inactive)

From PubChem BioAssay AID493197 (Broad Institute, 2011)
